Where “and” joins values, the source holds several entries; their conditions need not be identical. Identical values can stand only once. In all, about 5,500 compounds went through this assay and about 2,000 (36%) were called active. Roughly 18% stayed inconclusive and do not appear here. No stated cut-off is given here; in the data, active means normalized growth mostly below about 0.91 (no sharp cut-off); inconclusive means no clear call, values can overlap the other calls; inactive means mostly above about 0.92. Some of the results follow.
Experiment: chemical genetic growth profiling, strain panel (AID 1159580);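 further: tested at 20 µM; growth read once vehicle control cultures reached saturation at 30 °C; 1 = growth at the plate median or of vehicle wells; lower values mean less growth of the strain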
Conditions: growth OD

Measured: normalized growth

CCCN(CCC)C(=O)C(CCC(=O)O)NC(=O)c1ccccc1 (stereo unspecified)
inactive: S. cerevisiae deletion strains, locus YJR075W, strain HOC1, hits give low values 0.988 | S. cerevisiae deletion strains, locus YKL009W, strain mrt4, hits give low values 1.02 | S. cerevisiae deletion strains, locus YKL068W, hits give low values 0.975 | S. cerevisiae deletion strains, locus YKL085W, strain MDH1 (second series), hits give low values 0.987 | S. cerevisiae deletion strains, locus YKL085W, strain MDH1, hits give low values 0.987 | S. cerevisiae deletion strains, locus YKL160W, strain elf1, hits give low values 1.01 | S. cerevisiae deletion strains, locus YKL190W, strain CNB1, hits give low values 0.988 | S. cerevisiae deletion strains, locus YKR001C, strain vps1, hits give low values 0.995 | S. cerevisiae deletion strains, locus YKR026C, strain gcn3, hits give low values 0.974 | S. cerevisiae deletion strains, locus YKR091W, strain srl3, hits give low values 0.985 | S. cerevisiae deletion strains, locus YLL001W, strain dnm1, hits give low values 0.973 | S. cerevisiae deletion strains, locus YLL026W, hits give low values 0.993 | S. cerevisiae deletion strains, locus YLL041C, strain sdh2, hits give low values 0.982 | S. cerevisiae deletion strains, locus YLR027C, strain aat2, hits give low values 0.982 | S. cerevisiae deletion strains, locus YLR039C, strain RIC1, hits give low values 0.987 | S. cerevisiae deletion strains, locus YLR058C, strain SHM2, hits give low values 0.997 | S. cerevisiae deletion strains, locus YLR102C, strain apc9, hits give low values 0.986 | S. cerevisiae deletion strains, locus YLR113W, strain HOG1, hits give low values 0.96 | S. cerevisiae deletion strains, locus YLR221C, strain rsa3, hits give low values 0.988 | S. cerevisiae deletion strains, locus YLR258W, strain gsy2, hits give low values 0.973 | S. cerevisiae deletion strains, locus YLR262C, strain YPT6 (second series), hits give low values 0.968 | S. cerevisiae deletion strains, locus YLR262C, strain YPT6, hits give low values 0.998 | S. cerevisiae deletion strains, locus YLR268W, strain sec22, hits give low values 0.955 | S. cerevisiae deletion strains, locus YLR320W, strain mms22, hits give low values 0.987 | S. cerevisiae deletion strains, locus YLR330W, strain CHS5, hits give low values 0.995 | S. cerevisiae deletion strains, locus YLR342W, strain FKS1 (second series), hits give low values 1.08 | S. cerevisiae deletion strains, locus YLR342W, strain FKS1, hits give low values 0.989 | S. cerevisiae deletion strains, locus YLR357W, strain rsc2, hits give low values 0.964 | S. cerevisiae deletion strains, locus YLR370C, strain arc18, hits give low values 0.984 | S. cerevisiae deletion strains, locus YLR371W, strain rom2, hits give low values 0.986 | S. cerevisiae deletion strains, locus YLR384C, strain iki3, hits give low values 0.982 | S. cerevisiae deletion strains, locus YLR418C, strain cdc73, hits give low values 1 | S. cerevisiae deletion strains, locus YML016C, strain PPZ1, hits give low values 1.01 | S. cerevisiae deletion strains, locus YML032C, strain rad52, hits give low values 0.982 | S. cerevisiae deletion strains, locus YML120C, strain ndi1, hits give low values 0.988 | S. cerevisiae deletion strains, locus YML124C, strain tub3, hits give low values 0.988 | S. cerevisiae deletion strains, locus YMR058W, strain fet3, hits give low values 0.983 | S. cerevisiae deletion strains, locus YMR078C, strain ctf18, hits give low values 0.985 | S. cerevisiae deletion strains, locus YMR125W, strain sto1, hits give low values 0.975 | S. cerevisiae deletion strains, locus YMR129W, hits give low values 1 | S. cerevisiae deletion strains, locus YMR205C, strain PFK2, hits give low values 0.992 | S. cerevisiae deletion strains, locus YMR223W, strain ubp8, hits give low values 1.02 | S. cerevisiae deletion strains, locus YMR231W, strain pep5, hits give low values 0.976 | S. cerevisiae deletion strains, locus YMR263W, strain SAP30, hits give low values 0.99 and 1.01 | S. cerevisiae deletion strains, locus YMR307W, strain GAS1, hits give low values 1.06 and 0.989 | S. cerevisiae deletion strains, locus YNL067W, strain RPL9B, hits give low values 0.982 | S. cerevisiae deletion strains, locus YNL071W, strain lat1, hits give low values 1 | S. cerevisiae deletion strains, locus YNL128W, strain TEP1, hits give low values 0.983 | S. cerevisiae deletion strains, locus YNL153C, strain GIM3, hits give low values 1 and 1.01 | S. cerevisiae deletion strains, locus YNL175C, strain NOP13, hits give low values 1.01 | S. cerevisiae deletion strains, locus YNL183C, strain NPR1, hits give low values 0.933 | S. cerevisiae deletion strains, locus YNL197C, strain WHI3, hits give low values 1.08 | S. cerevisiae deletion strains, locus YNL209W, strain ssb2, hits give low values 0.979 | S. cerevisiae deletion strains, locus YNL224C, strain SQS1, hits give low values 1 | S. cerevisiae deletion strains, locus YNL233W, strain BNI4, hits give low values 0.989 | S. cerevisiae deletion strains, locus YNL248C, strain rpa49, hits give low values 0.948 | S. cerevisiae deletion strains, locus YNL250W, strain rad50, hits give low values 0.982 | S. cerevisiae deletion strains, locus YNL271C, strain bni1, hits give low values 0.988 | S. cerevisiae deletion strains, locus YNL298W, strain CLA4, hits give low values 0.998 | S. cerevisiae deletion strains, locus YNL307C, strain MCK1, hits give low values 0.996 | S. cerevisiae deletion strains, locus YNL322C, strain KRE1 (second series), hits give low values 0.99 | S. cerevisiae deletion strains, locus YNL322C, strain KRE1, hits give low values 0.982 and 1.01 | S. cerevisiae deletion strains, locus YNR049C, strain mso1, hits give low values 0.968 | S. cerevisiae deletion strains, locus YNR052C, strain pop2, hits give low values 0.991 | S. cerevisiae deletion strains, locus YOL006C, strain TOP1, hits give low values 0.957 | S. cerevisiae deletion strains, locus YOL012C, strain htz1 1.01 | S. cerevisiae deletion strains, locus YOL147C, strain pex11, hits give low values 0.995 | S. cerevisiae deletion strains, locus YOR001W, strain rrp6, hits give low values 0.984 | S. cerevisiae deletion strains, locus YOR061W, strain CKA2, hits give low values 1.01 | S. cerevisiae deletion strains, locus YOR069W, strain VPS5, hits give low values 0.997 | S. cerevisiae deletion strains, locus YOR070C, strain gyp1, hits give low values 0.99 | S. cerevisiae deletion strains, locus YOR080W, strain dia2, hits give low values 0.969 | S. cerevisiae deletion strains, locus YOR083W, strain WHI5 (second series), hits give low values 1.01 | S. cerevisiae deletion strains, locus YOR083W, strain WHI5, hits give low values 0.98 | S. cerevisiae deletion strains, locus YOR106W, strain vam3, hits give low values 0.975 | S. cerevisiae deletion strains, locus YOR136W, strain idh2, hits give low values 0.989 | S. cerevisiae deletion strains, locus YOR144C, strain elg1, hits give low values 0.977 | S. cerevisiae deletion strains, locus YOR184W, strain ser1, hits give low values 0.993 | S. cerevisiae deletion strains, locus YOR231W, strain MKK1, hits give low values 0.978 | S. cerevisiae deletion strains, locus YOR265W, strain rbl2, hits give low values 0.987 | S. cerevisiae deletion strains, locus YOR270C, strain vph1, hits give low values 0.919 | S. cerevisiae deletion strains, locus YOR290C, strain snf2, hits give low values 0.988 | S. cerevisiae deletion strains, locus YOR316C, strain cot1, hits give low values 0.977 | S. cerevisiae deletion strains, locus YPL051W, strain arl3, hits give low values 0.987 | S. cerevisiae deletion strains, locus YPL055C, strain LGE1, hits give low values 0.99 and 1.01 | S. cerevisiae deletion strains, locus YPL078C, strain atp4, hits give low values 0.992 | S. cerevisiae deletion strains, locus YPL106C, strain sse1, hits give low values 0.955 | S. cerevisiae deletion strains, locus YPL240C, strain hsp82, hits give low values 0.986 | S. cerevisiae deletion strains, locus YPL241C, strain CIN2, hits give low values 1 | S. cerevisiae deletion strains, locus YPL256C, strain CLN2, hits give low values 0.965 | S. cerevisiae deletion strains, locus YPR119W, strain clb2, hits give low values 0.989 | S. cerevisiae deletion strains, locus YPR141C, strain kar3, hits give low values 0.984 | S. cerevisiae deletion strains, locus YPR163C, strain tif3, hits give low values 0.977 | S. cerevisiae deletion strains, locus YPR167C, strain met16, hits give low values 0.983 | S. cerevisiae deletion strains, strain wtn01, hits give low values 0.987 | S. cerevisiae strains, strain wild type, hits give low values 1
